Results filed as inconclusive are left out. Active and inactive are the calls of the source. The call rests on the fitted dose curve; in most records, active means well fitted activation curve with a large enough effect in the signal ratio in the repeat runs (not every such curve was filed as active); inconclusive means weak or mixed curves; inactive means flat fitted curve, though single readings scatter; the % refers to the signal ratio.
Experiment: qHTS assay to identify small molecule agonists of the hypoxia (HIF-1) signaling pathway (AID 1224846)
Conditions: HRE-bla ME-180 cells, beta-lactamase ratio, 17 h; series mostly up to 76.8 µM
Text: U.S. Tox21 Program National Center for Advancing Translational Sciences [NCATS] NIH Chemical Genomics Center [NCGC] U.S. Environmental Protection Agency [EPA] National Institutes of Environmental Health Sciences [NIEHS] National Toxicology Program [NTP] U.S. Food and Drug Administration [FDA] Tox21 Assay Overview: Hypoxia-inducible factor-1 (HIF-1) is the major hypoxia-regulated transcription factor that controls cellular responses to low oxygen concentration. HIF-1 is composed of two subunits: hypoxia responsive HIF-1-alpha and constitutively expressed HIF-1-beta, which is also known as aryl hydrocarbon receptor nuclear translocator. During hypoxic conditions, HIF-1-alpha heterodimerizes with HIF-1-beta and translocates into the nucleus where the HIF-1 complex binds to the hypoxia-response element (HRE) and activates expression of target genes such as VEGF (vascular endothelial growth factor). The HIF-1 pathway is essential to normal growth and development, and is involved in the pathophysiology of cancer, inflammation, and ischemia. Using a beta-lactamase reporter-gene under control of the hypoxia response element, a cell-based assay [CellSensor(TM) HRE-bla ME-180 from Life Technologies, Carlsbad, CA] was used to measure hypoxia-induced signaling. Tox21 10K library compounds were measured for their ability to induce the reporter gene activity.
Tox21 Assay Protocol Summary: HRE-bla ME-180 cells were dispensed at 2,000 cells per well in 6 uL of assay medium containing 0.5% dialyzed FBS into black wall/clear-bottom 1536-well plates using a Multidrop Combi (Thermo Scientific, Waltham, MA) dispenser. After the assay plates were incubated at 37C and 5% CO2 for 5 hrs, 23 nL of compounds dissolved in DMSO, positive controls or DMSO only was transferred to each well of the assay plate using a Pintool station (Kalypsys, San Diego, CA). The assay plates were incubated at 37C and 5% CO2 for 17 hrs. One uL of LiveBLAzerTM B/G FRET substrate (CCF4-AM) (Life Technologies) was added to each well using a Flying Reagent Dispenser (Aurora Discovery, San Diego, CA).
For `CCCC(=O)OCc1ccccc1`, the outcome was “inactive”.
For `O=c1[nH][nH]c2ccccc12`, the outcome was “inactive”.
With `CC(=O)Nc1ccn(C2COC(COC(=O)c3ccccc3)O2)c(=O)n1` (stereo not given) the outcome was “inactive”.
With `CCCOC(C)=O` the outcome was “inactive”.
For `CC1(C)CC(=O)CC(C)(C)N1`, the outcome was “inactive”.
In the case of `O=C1c2ccccc2C(=O)C1c1ccc2ccccc2n1`, the outcome is reported as “inactive”.
In the case of `CC(C)Cc1nccs1`, the outcome is reported as “inactive”.
With `CO[C@@H]1[C@@H](O[C@@H]2O[C@H](C)[C@@H](O[C@H]3C[C@@](C)(O)[C@@H](O)[C@H](C)O3)[C@H](N(C)C)[C@H]2O)[C@@H](CC=O)C[C@@H](C)[C@@H](O[C@@H]2CC[C@H](N(C)C)[C@@H](C)O2)/C=C/C=C/C[C@@H](C)OC(=O)C[C@H]1OC(C)=O` the outcome was “inactive”.
With `CCOc1ccc2c(c1)C(C)CC(C)(C)N2` (stereo not given) the outcome was “inactive”.
In the case of `CCCCCCCCS`, the outcome is reported as “inactive”.
In the case of `Cc1ccc(NC=O)c(C)c1`, the outcome is reported as “inactive”.
With `C(/C=C/C=C/Nc1ccccc1)=Nc1ccccc1` the outcome was “inactive”.
With `O=C(O)CCc1nc2ccccc2[nH]1` the outcome was “inactive”.
In the case of `CCCCCCCCNC`, the outcome is reported as “inactive”.
In the case of `COc1ccc(C(=O)Nc2ccccc2)cc1[N+](=O)[O-]`, the outcome is reported as “inactive”.
For `O=C(Cl)c1cc(Cl)cc(Cl)c1`, the outcome was “inactive”.
With `CCC(C)CCCC(C)(C)O` (stereo not given) the outcome was “inactive”.
For `CC(C)=CCCC(C)C=O` (stereo not given), the outcome was “inactive”.
For `COc1ccc(/C=C/S(=O)(=O)NC(=O)c2ccc(C)cc2Cl)cc1`, the outcome was “inactive”.
In the case of `C[C@H]1C[C@H]2[C@@H]3CCC4=CC(=O)C=C[C@]4(C)[C@@]3(F)[C@@H](O)C[C@]2(C)[C@@]1(O)C(=O)COP(=O)(O)O`, the outcome is reported as “inactive”.
With `CC(C)(Cc1c[nH]c2ccccc12)NCC(O)COc1ccccc1C#N` (stereo not given) the outcome was “inactive”.
For `O=C(O)c1ccc(O)c(O)c1`, the outcome was “inactive”.
For `CC(C)(C)NCC(O)COc1ccc(NC(=O)NC2CCCCC2)cc1` (stereo not given), the outcome was “inactive”.
For `CC(C)C/C=C(\C=O)c1ccccc1`, the outcome was “inactive”.
With `Cc1ccc2ccccc2c1[N+](=O)[O-]` the outcome was “inactive”.
In the case of `CCC1=C(C)CN(C(=O)NCCc2ccc(S(=O)(=O)NC(=O)NC3CCC(C)CC3)cc2)C1=O` (stereo not given), the outcome is reported as “inactive”.
In the case of `CCOCCn1c(N2CCCN(C)CC2)nc2ccccc21`, the outcome is reported as “inactive”.
With `CCCCOc1ccc(N)cc1` the outcome was “inactive”.
With `C/C=C1\[C@H]2C=C(C)C[C@]1(N)c1ccc(=O)[nH]c1C2` the outcome was “inactive”.
In the case of `C=CCCC`, the outcome is reported as “inactive”.
In the case of `C[C@@H](O)[C@H]1C(=O)N2C(C(=O)O)=C(S[C@@H]3CN[C@H](CNS(N)(=O)=O)C3)[C@H](C)[C@H]12`, the outcome is reported as “inactive”.
For `O=C(O)c1ccc2cc(O)ccc2c1`, the outcome was “inactive”.
For `COc1ccc(C(=O)c2ccc(C)cc2)c(O)c1`, the outcome was “inactive”.
In the case of `CCc1ccc(C(=O)C(C)CN2CCCCC2)cc1` (stereo not given), the outcome is reported as “inactive”.
In the case of `C=CC(=O)NC(C)(C)C`, the outcome is reported as “inactive”.
In the case of `C1CCN(CN2CCCCC2)CC1`, the outcome is reported as “inactive”.
For `Cc1nc2sccn2c(=O)c1CCN1CCC(=C(c2ccc(F)cc2)c2ccc(F)cc2)CC1`, the outcome was “inactive”.
For `CC(C)(O)C(=O)O`, the outcome was “inactive”.
For `CCc1ccc2c(c1)C(=O)c1ccccc1C2=O`, the outcome was “inactive”.
For `CCCCOC(=O)C(C)Oc1ccc(Oc2ccc(C(F)(F)F)cn2)cc1` (stereo not given), the outcome was “inactive”.
